{"source": "PubChem BioAssay AID1508600", "about": "(Functional Genomics Laboratory (NCATS/FGL), 2020)", "note": "Hit rate of the full screen: of about 53,000 sequences, about 3,700 (7%) were called active.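 The calls were made as follows: active = gene knockdowns whose robust z-score for IL-1 alpha signal is at least 2 or at most -2, so actives lie on both sides; inactive = the rest.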 Only a selection was taken, and actives are over-represented in it overall.", "data": [{"assay": "Components of the Cytosolic LPS Sensing Pathway: Gene Identification via Genome-wide siRNA Screen;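 also: robust z of the log signal after scaling to non-targeting control siRNA wells of the plate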", "conditions": "RAW264.7 macrophages, IL-1a HTRF, actives lie on both sides, screened at 100 nM (by protocol), cells primed 5 h with Pam3CSK4 first", "how_it_was_run": "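IL-1a HTRF of supernatants after 24 hour LipidA transfection of Pam3CSK4-primed (5 hours) RAW264.7 cells, 48h post-siRNA transfection (100 nM). Scores: percent of plate negative-control median, then log-based robust z-score.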", "values": [{"sequence": "GCUAUUGGAGGAAUGUAUCTT against Rasgrp4", "z-score": "-1.51 (inactive)"}, {"sequence": "GCACCUAGCAUAGCAAUGGTT against Slc24a1", "z-score": "0.695 (inactive)"}, {"sequence": "GGUCACGAUUCUGUCAGACTT against Ctnnal1", "z-score": "3.57 (active)"}, {"sequence": "GGACCUUUUUAUCCAACGCTT against Mcts2", "z-score": "0.46 (inactive)"}, {"sequence": "GGACCCAAGAAGAUGACGUTT against 0610010K14Rik", "z-score": "-0.694 (inactive)"}, {"sequence": "CGUUGCAGUCUAAGCUUGUTT against Rabac1", "z-score": "4.44 (active)"}, {"sequence": "GAAGUGAUGCUGCUAGUAGTT against A030005L19Rik", "z-score": "-2 (inactive)"}, {"sequence": "GAGCAAUGAGCAGAGAUUCTT against H2-D4", "z-score": "1.93 (inactive)"}, {"sequence": "GGGAAACAAACAGAAGAACTT against Cfap65", "z-score": "-1.2 (inactive)"}, {"sequence": "GAGACAAUGCAGCAAAAUCTT against Gm839", "z-score": "-1.13 (inactive)"}, {"sequence": "GGUCAAAACAAAAGGAGGGTT against Ncf4", "z-score": "0.498 (inactive)"}, {"sequence": "GCCUCUAUAUCUUUCACUGTT against Olfr1209", "z-score": "-2.16 (active)"}, {"sequence": "GGAGUUUGAAGACUUUUUGTT against Pstpip2", "z-score": "0.24 (inactive)"}, {"sequence": "GGGUCCAUGAACUCAAGAUTT against Rrnad1", "z-score": "0.473 (inactive)"}, {"sequence": "GGAGACAGAAUCAUAGUUATT against Sh3yl1", "z-score": "0.0505 (inactive)"}, {"sequence": "GGAUCCUGGAUAAUCUGGGTT against Plscr1", "z-score": "-1.35 (inactive)"}, {"sequence": "GGUCGUGAUAUUAUUGGGUTT against Ddx47", "z-score": "2.91 (active)"}, {"sequence": "GGUGAAGACUUCCAGAAGGTT against Reg3a", "z-score": "-0.186 (inactive)"}, {"sequence": "GGAAUUCUUGAAGAUUCCCTT against Ptpn7", "z-score": "0.884 (inactive)"}, {"sequence": "GCUCGAAUGUGUAAAGACGTT against Csnk1e", "z-score": "0.982 (inactive)"}, {"sequence": "GGGUGACCUAAAGAAUUAATT against Ybx3", "z-score": "0.849 (inactive)"}, {"sequence": "CGUGGAAGAAAUAAUUAGGTT against Faap24", "z-score": "0.664 (inactive)"}, {"sequence": "GGUCCUUAACCGCUAUGCATT against Esrp2", "z-score": "0.294 (inactive)"}, {"sequence": "GCCCGGAAUAUAUAGCCCUTT against Hdac10", "z-score": "-0.706 (inactive)"}, {"sequence": "CCACUUGUAGACUUGAUUUTT against Jag1", "z-score": "0.618 (inactive)"}, {"sequence": "CCAGUCCAUUGAAUAGUUCTT against Papola", "z-score": "0.329 (inactive)"}, {"sequence": "GCUGAUGAACGAAUACAACTT against Kcnk5", "z-score": "1.25 (inactive)"}, {"sequence": "GGAACAUCCAGUCUCUCACTT against Fbxo31", "z-score": "0.244 (inactive)"}, {"sequence": "GGGUAUAGAAUGAUUAUGGTT against Ly6g2", "z-score": "-2.39 (active)"}, {"sequence": "GGUGGUUACCAUAGCUGGUTT against Arid2", "z-score": "1.67 (inactive)"}, {"sequence": "GGCGAACACUGUCAUGAAUTT against Spin4", "z-score": "3.37 (active)"}, {"sequence": "GCAGAUCCGAGACAAGUAUTT against Cplx2", "z-score": "-1.91 (inactive)"}, {"sequence": "GGCAAUCCCAUAGAGGCUGTT against Mief2", "z-score": "-2.64 (active)"}, {"sequence": "CGGAUGUGGGCAUUCGUUATT against Fbxl7", "z-score": "0.421 (inactive)"}, {"sequence": "AACACGGCUCUAGCCAAUCTT against Ypel4", "z-score": "-1.25 (inactive)"}, {"sequence": "CCACGAAGAGCAAGAAAACTT against Gm5941", "z-score": "-1.15 (inactive)"}, {"sequence": "GGUUAUGAAACUGAGAAAGTT against Mid2", "z-score": "-0.0195 (inactive)"}, {"sequence": "GGAGACCAAAAUUUCUUGGTT against Sox9", "z-score": "0.0192 (inactive)"}, {"sequence": "GUAUUAUAGACACCUUGCATT against Phip", "z-score": "-0.835 (inactive)"}, {"sequence": "GGUAGAAAAAACACAAACGTT against Ppp2r3c", "z-score": "1.43 (inactive)"}, {"sequence": "CCUCUUGGUUAAAUAAUGUTT against Rnf103", "z-score": "-1.9 (inactive)"}, {"sequence": "GGUCAAGGUAGGCAAUGAATT against Stau2", "z-score": "-2.32 (active)"}, {"sequence": "GGAAUCUGAAUUUUUGUGUTT against Commd1", "z-score": "-0.576 (inactive)"}, {"sequence": "GCAAAUGCGACUUUACACATT against Top1", "z-score": "2.56 (active)"}, {"sequence": "GGACAACACUGUCAAUCAUTT against Olfr922", "z-score": "-2.39 (active)"}, {"sequence": "GGAGAAGAUCACAAGAGGGTT against Slc35b1", "z-score": "-0.736 (inactive)"}, {"sequence": "GGCCCACAGGAACAUCCUATT against Zbtb8b", "z-score": "-0.134 (inactive)"}, {"sequence": "GGAGAAGUACAACGCAGCGTT against Wnt7b", "z-score": "-0.273 (inactive)"}, {"sequence": "CGAGCACCUAUUCAUCAUATT against Tdo2", "z-score": "0.889 (inactive)"}, {"sequence": "CCUACAAACCAGAAGAGGUTT against Akr1c19", "z-score": "0.285 (inactive)"}, {"sequence": "GGCCUACAUACUCCUGAAGTT against Ttc21a", "z-score": "-1.28 (inactive)"}, {"sequence": "GGACACUGUACAGAAGCUGTT against Asb18", "z-score": "-2.31 (active)"}, {"sequence": "GGGCCUUUAGUCCUCAAAGTT against Psmg3", "z-score": "0.387 (inactive)"}, {"sequence": "GGUUUUGAAAUUCCAGAAUTT against Nol9", "z-score": "-0.22 (inactive)"}, {"sequence": "GGACAUUGACACUACUCCATT against Cyp2c55", "z-score": "-0.519 (inactive)"}, {"sequence": "GGCUUUCAUGUGCCGUUUUTT against Gstm5", "z-score": "2.39 (active)"}, {"sequence": "GGAGUGAGACAAUUCUCACTT against Sprr2k", "z-score": "0.555 (inactive)"}, {"sequence": "GGCUUGGAUUUUGAAAUACTT against Srcin1", "z-score": "-0.792 (inactive)"}, {"sequence": "GCCUCAAUAAAUUGUCAGCTT against Slc25a17", "z-score": "-0.0131 (inactive)"}, {"sequence": "GGAAGUAAAGGGAUUUAACTT against Ankrd46", "z-score": "2.19 (active)"}, {"sequence": "GGAUAGGUUUCUGUAUUUATT against Znrf1", "z-score": "0.621 (inactive)"}, {"sequence": "GGCUUAAGCAGACGUGUCATT against Lhx8", "z-score": "-2.14 (active)"}, {"sequence": "GGAAAGAUGUCAAAGAAAUTT against Gnat2", "z-score": "-1.14 (inactive)"}, {"sequence": "CCUGUAAACCAGAUAAGCCTT against Defb1", "z-score": "-0.0772 (inactive)"}, {"sequence": "GCAGUGUAUACCUGGGCUATT against 1700001C19Rik", "z-score": "0.388 (inactive)"}, {"sequence": "CGAGAAAGUAUUGACCGAGTT against Anxa5", "z-score": "-0.524 (inactive)"}, {"sequence": "CCAUCUACCAUAAACUGUATT against Spata6", "z-score": "0.175 (inactive)"}, {"sequence": "CCUUCUUAUUGCUUAACCCTT against Scd3", "z-score": "0.279 (inactive)"}, {"sequence": "GAGCAUAGAAACCAUGCACTT against Acot2", "z-score": "-0.621 (inactive)"}, {"sequence": "GGGUUUCCUACAGAGUACCTT against Amer3", "z-score": "-0.845 (inactive)"}, {"sequence": "GGACUGUGGCACAGAGAAATT against Hgfac", "z-score": "-0.116 (inactive)"}, {"sequence": "GGGCAUGUGAUAGAACAAUTT against Stoml1", "z-score": "-0.701 (inactive)"}, {"sequence": "GGCUUAAAGGUCCUGUGCUTT against Ighmbp2", "z-score": "-2.89 (active)"}, {"sequence": "GCCCAGCUCAAAUCUCCAUTT against Defb41", "z-score": "1.05 (inactive)"}, {"sequence": "CCAGUGAUUAUCUUUAAUGTT against Slc9c1", "z-score": "-0.435 (inactive)"}, {"sequence": "GGAGUACUUUGGAAUAGCATT against Frmd4a", "z-score": "-0.467 (inactive)"}, {"sequence": "GCUGCGUCCUAUGAGUUUATT against Drg2", "z-score": "1.72 (inactive)"}, {"sequence": "GCUGCUACGUGUUCAAGGUTT against Ctss", "z-score": "0.00488 (inactive)"}, {"sequence": "GGGAGAACCAGCACAACAUTT against Cavin2", "z-score": "-1.8 (inactive)"}, {"sequence": "GGUGAUUUCGGGUAACGAGTT against Ddr1", "z-score": "-2.17 (active)"}, {"sequence": "GGAGACUUCAGCACCUUUGTT against C4a", "z-score": "0.455 (inactive)"}, {"sequence": "GCCAUGGGUCUCAGAAAGATT against Zxda", "z-score": "-0.247 (inactive)"}, {"sequence": "GGGAUAUUCAUUGACUUUGTT against Prr5", "z-score": "-1.88 (inactive)"}, {"sequence": "CCUUUGGACGCAACCAGUUTT against Ugt1a6b", "z-score": "2.04 (active)"}, {"sequence": "GCAAACUCAAGGCAUACAUTT against A930017M01Rik", "z-score": "4.27 (active)"}, {"sequence": "CCAUAAUUCAGCUAGACCUTT against Axin1", "z-score": "0.201 (inactive)"}, {"sequence": "GGGAGCAAACGAGAAGAUATT against Gjd2", "z-score": "4.09 (active)"}, {"sequence": "GGGCUGAGGAGAAAAUGCATT against Meg3", "z-score": "-2.37 (active)"}, {"sequence": "GGAUGGAGAGAUAAGAAAATT against Lmntd1", "z-score": "-0.572 (inactive)"}, {"sequence": "GCCAGGCAAAUUACAUCGCTT against Shroom1", "z-score": "0.303 (inactive)"}, {"sequence": "GCCUUUAUAGGAUUUCAAATT against Ppp2r5e", "z-score": "0.678 (inactive)"}, {"sequence": "GGAGUCAAAAAAAAUGCAATT against Ribc1", "z-score": "1.17 (inactive)"}, {"sequence": "GGCUUUGAGAGGAACACCATT against Sh2d4b", "z-score": "-2.49 (active)"}, {"sequence": "GCUACCUAUGCCAAUAUCATT against Efemp1", "z-score": "-0.787 (inactive)"}, {"sequence": "GGCUCAAGGAACAUGAGGCTT against Gtsf2", "z-score": "-0.0452 (inactive)"}, {"sequence": "GGAGAUUGGGAUCAAAGCCTT against Mthfd1", "z-score": "-1.56 (inactive)"}, {"sequence": "GGAAAACAGCUUUGAUUGGTT against Tmem232", "z-score": "0.868 (inactive)"}, {"sequence": "GGAUUUUGCUGUUUUGGAATT against Dsc1", "z-score": "0.41 (inactive)"}, {"sequence": "GGUGUGAGUGUAAGUUUAUTT against Wnt16", "z-score": "1.1 (inactive)"}, {"sequence": "GGUUUCCAGUAAGAUCUUATT against Mdn1", "z-score": "2.21 (active)"}, {"sequence": "GCUAGUCAUGCUACGGAAUTT against Aftph", "z-score": "0.601 (inactive)"}, {"sequence": "GGCUGGAUGUCAGAUUGCATT against Olfr1389", "z-score": "-1.38 (inactive)"}, {"sequence": "GGCCCAACCUUGGAUCUUUTT against Nudt22", "z-score": "0.751 (inactive)"}, {"sequence": "GGAUGAAUUCAUUGAAGAATT against Btk", "z-score": "0.321 (inactive)"}, {"sequence": "GGAUAAUGAGCUGAACAUATT against Nek7", "z-score": "-0.0844 (inactive)"}, {"sequence": "GGAAGCAUUCCAAUGGUAGTT against Cyp2c39", "z-score": "-0.532 (inactive)"}, {"sequence": "ACCUGAAUUUGGUGACUGATT against Rdh18-ps", "z-score": "0.368 (inactive)"}, {"sequence": "GGUCCAGGUCUGAAUCUAGTT against Tra2b", "z-score": "2.48 (active)"}]}]}
